For 15 sequences, binding signal results are on record in PMC3218832.

Among the targets are RELARELA (p65 homodimer) (Homo sapiens, UniProt Q04206 1-307); p50p50 homodimer (Homo sapiens, UniProt P19838 7-356); RELB subunit;p50 subunit (Homo sapiens;Homo sapiens, UniProt Q01201;P19838 120-401;7-356).
What all share (test): protein binding microarray; high values mean tight binding
Conditions in all cases: dsDNA, one strand shown

The target in another assay is T1, p52p52 homodimer (Homo sapiens, UniProt Q00653 4-332).
T1 sequence: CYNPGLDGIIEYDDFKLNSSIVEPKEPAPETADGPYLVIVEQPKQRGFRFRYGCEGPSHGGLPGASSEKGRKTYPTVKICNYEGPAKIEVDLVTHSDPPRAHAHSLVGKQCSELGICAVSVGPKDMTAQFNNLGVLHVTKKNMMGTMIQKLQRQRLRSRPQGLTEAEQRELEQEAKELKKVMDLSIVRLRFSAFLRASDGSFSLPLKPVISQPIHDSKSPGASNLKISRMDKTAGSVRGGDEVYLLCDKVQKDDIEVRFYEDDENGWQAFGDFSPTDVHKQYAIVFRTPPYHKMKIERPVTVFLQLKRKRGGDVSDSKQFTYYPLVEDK

Assay [1] deals with RELA (p65) subunit of heterodimer;p50 subunit (Homo sapiens;Homo sapiens, UniProt Q04206;P19838 1-307;7-356).
The target in assay [2] is RELA (p65) subunit of heterodimer;p52 subunit (Homo sapiens;Homo sapiens, UniProt Q04206;Q00653 1-307;4-332).
For a further assay, the target named is T2, RELB subunit;p52 subunit (Homo sapiens;Homo sapiens, UniProt Q01201;Q00653 120-401;4-332).
T2 sequence 1: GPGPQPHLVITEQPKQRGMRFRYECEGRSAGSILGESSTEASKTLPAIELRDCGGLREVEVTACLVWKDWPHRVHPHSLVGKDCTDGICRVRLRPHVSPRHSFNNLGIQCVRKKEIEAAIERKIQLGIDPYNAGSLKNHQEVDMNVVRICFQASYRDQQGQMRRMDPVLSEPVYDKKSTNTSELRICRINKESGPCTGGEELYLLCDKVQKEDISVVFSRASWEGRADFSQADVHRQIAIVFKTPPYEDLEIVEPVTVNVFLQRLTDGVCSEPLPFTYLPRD
T2 sequence 2: T1 sequence

Assay [3] deals with C-Rel subunit;p50 subunit (Homo sapiens;Homo sapiens, UniProt Q04864;P19838 1-285;7-356).
Assay [4] concerns the target T3, C-Rel subunit;p52 subunit (Homo sapiens;Homo sapiens, UniProt Q04864;Q00653 1-285;4-332).
T3 sequence 1: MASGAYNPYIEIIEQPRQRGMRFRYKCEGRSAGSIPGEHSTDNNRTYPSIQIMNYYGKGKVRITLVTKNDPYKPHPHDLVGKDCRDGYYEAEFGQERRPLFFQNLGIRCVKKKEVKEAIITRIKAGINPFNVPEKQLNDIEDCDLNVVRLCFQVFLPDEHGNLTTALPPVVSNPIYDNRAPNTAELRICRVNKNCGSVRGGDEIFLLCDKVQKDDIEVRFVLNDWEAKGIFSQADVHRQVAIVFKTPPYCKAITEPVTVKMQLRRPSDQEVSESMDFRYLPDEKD
T3 sequence 2: T1 sequence

Sequence of p50p50 homodimer (P19838 7-356): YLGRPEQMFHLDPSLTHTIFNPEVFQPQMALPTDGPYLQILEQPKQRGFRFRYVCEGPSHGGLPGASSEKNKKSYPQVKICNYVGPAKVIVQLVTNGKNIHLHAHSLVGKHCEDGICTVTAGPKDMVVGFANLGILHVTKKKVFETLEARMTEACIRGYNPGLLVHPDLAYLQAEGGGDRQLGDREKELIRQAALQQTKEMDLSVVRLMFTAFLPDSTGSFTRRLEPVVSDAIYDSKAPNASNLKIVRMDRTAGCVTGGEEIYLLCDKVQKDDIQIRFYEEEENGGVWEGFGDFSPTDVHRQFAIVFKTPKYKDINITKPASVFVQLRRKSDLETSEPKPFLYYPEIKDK
Sequence of RELARELA (p65 homodimer) (Q04206 1-307): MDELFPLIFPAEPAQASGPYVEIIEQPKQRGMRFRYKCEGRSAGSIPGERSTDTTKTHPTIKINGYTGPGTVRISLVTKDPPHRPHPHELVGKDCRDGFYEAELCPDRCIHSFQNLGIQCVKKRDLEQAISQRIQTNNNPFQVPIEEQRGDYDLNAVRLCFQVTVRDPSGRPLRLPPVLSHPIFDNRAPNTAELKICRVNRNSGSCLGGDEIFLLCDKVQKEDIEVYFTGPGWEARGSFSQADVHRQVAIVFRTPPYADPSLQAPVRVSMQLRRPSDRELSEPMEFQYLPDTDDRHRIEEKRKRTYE
Sequence of RELA (p65) subunit of heterodimer;p50 subunit (Q04206 1-307, chain 1 of 2): as the sequence (Q04206 1-307) above
Sequence of RELA (p65) subunit of heterodimer;p50 subunit (P19838 7-356, chain 2 of 2): as the sequence (P19838 7-356) above

In the case of CAATGTCTCCC, the binding signal with RELARELA (p65 homodimer) is -0.338 z-score; with p50p50 homodimer, -0.647 z-score; with p52p52 homodimer, -0.276 z-score; in assay [1], -0.405 z-score; in assay [2], -0.499 z-score; with RELB subunit;p50 subunit, -0.294 z-score. In addition, the results for the binding signal (with RELB subunit;p52 subunit; in [3]; in [4]) were -0.275 z-score, -0.53 z-score and -0.561 z-score, respectively.
In the case of CAAATAGCCCC, the binding signal is 0.081 z-score in the assay with RELARELA (p65 homodimer); 0.839 z-score in the assay with p50p50 homodimer; 0.425 z-score with p52p52 homodimer; 0.413 z-score in [1]; 0.823 z-score in [2]; 0.524 z-score in the assay with RELB subunit;p50 subunit. In addition, the binding signal with RELB subunit;p52 subunit stood at 0.621 z-score; in assay [3], 0.331 z-score; in assay [4], 0.543 z-score.
Turning to AGATAGATCCT, the binding signal was -0.82 z-score in the assay with RELARELA (p65 homodimer); -1.87 z-score in the assay with p50p50 homodimer; -0.716 z-score with p52p52 homodimer; -1.06 z-score in assay [1]; -1.23 z-score in assay [2]; -1.03 z-score with RELB subunit;p50 subunit. The binding signal is -0.915 z-score with RELB subunit;p52 subunit, -1.64 z-score in assay [3] and -0.98 z-score in assay [4].
Consider AGGGGAGTCCT, for which the binding signal in the assay with RELARELA (p65 homodimer) came out at 0.691 z-score; with p50p50 homodimer it was 0.962 z-score; with p52p52 homodimer, 1.64 z-score; in assay [1], 0.872 z-score; in assay [2], 1.1 z-score; with RELB subunit;p50 subunit, 0.907 z-score. Moreover, the binding signal amounted to 0.881 z-score with RELB subunit;p52 subunit, 0.64 z-score in assay [3] and 0.78 z-score in assay [4].
Consider AAAGTGATCCT, for which the binding signal with RELARELA (p65 homodimer) is -0.833 z-score; with p50p50 homodimer, -1.79 z-score; with p52p52 homodimer it was -0.692 z-score; in [1] it was -1.3 z-score; in assay [2] it was -1.06 z-score; with RELB subunit;p50 subunit, -1.27 z-score. Also, the binding signal was -0.978 z-score in the assay with RELB subunit;p52 subunit, -1.55 z-score in assay [3] and -0.986 z-score in [4].
Turning to CAGAGACCCCC, the binding signal with RELARELA (p65 homodimer) was -1.05 z-score; with p50p50 homodimer, 0.706 z-score; in the assay with p52p52 homodimer, 0.0929 z-score; in assay [1], 0.407 z-score; in assay [2], 0.302 z-score; in the assay with RELB subunit;p50 subunit it was 0.373 z-score. The binding signal with RELB subunit;p52 subunit amounted to 0.502 z-score; in [3] it was 0.323 z-score; in [4] it was 0.174 z-score.
For GGATACTTCCT, the binding signal is 0.213 z-score in the assay with RELARELA (p65 homodimer); -1.36 z-score in the assay with p50p50 homodimer; -0.625 z-score with p52p52 homodimer; -0.647 z-score in assay [1]; -0.831 z-score in assay [2]; -1.14 z-score with RELB subunit;p50 subunit. The results for the binding signal (with RELB subunit;p52 subunit; in [3]; in assay [4]) were -0.942 z-score, -1.04 z-score and -0.591 z-score, respectively.
Take CAAAGTCCCCT: the binding signal with RELARELA (p65 homodimer) came to 0.169 z-score; in the assay with p50p50 homodimer, 1.47 z-score; with p52p52 homodimer, 1.68 z-score; in [1] it was 1.79 z-score; in [2], 1.67 z-score; with RELB subunit;p50 subunit, 2.07 z-score. Further, the binding signal amounted to 1.96 z-score with RELB subunit;p52 subunit, 1.43 z-score in assay [3] and 1.57 z-score in assay [4].
As for CGGAGAGTCCT, the binding signal in the assay with RELARELA (p65 homodimer) was 1 z-score; with p50p50 homodimer, -1.2 z-score; with p52p52 homodimer it was -0.591 z-score; in assay [1] it was -0.159 z-score; in assay [2], -0.629 z-score; with RELB subunit;p50 subunit it was -0.808 z-score. Further, the binding signal with RELB subunit;p52 subunit is -0.743 z-score; in [3], -0.482 z-score; in assay [4], -0.448 z-score.
For the sequence CAGTGACCCCT, the binding signal was -0.538 z-score in the assay with RELARELA (p65 homodimer); -0.115 z-score with p50p50 homodimer; -0.0283 z-score with p52p52 homodimer; -0.321 z-score in [1]; -0.373 z-score in assay [2]; -0.303 z-score in the assay with RELB subunit;p50 subunit. The binding signal with RELB subunit;p52 subunit was -0.116 z-score; in [3], -0.672 z-score; in assay [4] it was -0.427 z-score.
With CAATTCGTCCC, the binding signal with RELARELA (p65 homodimer) was 0.717 z-score; in the assay with p50p50 homodimer, 0.108 z-score; with p52p52 homodimer, 0.533 z-score; in assay [1] it was -0.0179 z-score; in assay [2], 0.123 z-score; in the assay with RELB subunit;p50 subunit it was 0.362 z-score. Moreover, the binding signal with RELB subunit;p52 subunit turned out to be 0.547 z-score; in assay [3] it was 0.479 z-score; in assay [4] it was 0.00577 z-score.
GGGTTTGCCCT: the binding signal in the assay with RELARELA (p65 homodimer) was 1.25 z-score; with p50p50 homodimer, -0.184 z-score; with p52p52 homodimer, 0.265 z-score; in assay [1], 0.277 z-score; in assay [2], 0.423 z-score; in the assay with RELB subunit;p50 subunit, -0.518 z-score. Besides, the binding signal with RELB subunit;p52 subunit was -0.154 z-score; in assay [3] it was 0.409 z-score; in assay [4], 0.225 z-score.
Turning to GAGGGATTCCT, the binding signal came out at 0.218 z-score with RELARELA (p65 homodimer); 0.321 z-score with p50p50 homodimer; 0.87 z-score with p52p52 homodimer; 0.254 z-score in assay [1]; 0.589 z-score in assay [2]; 0.159 z-score with RELB subunit;p50 subunit. For the same sequence, the binding signal with RELB subunit;p52 subunit came out at 0.491 z-score; in assay [3] it was 0.376 z-score; in [4], 0.538 z-score.
In the case of AGGAATGCCCT, the binding signal with RELARELA (p65 homodimer) is 1.19 z-score; in the assay with p50p50 homodimer, -0.455 z-score; with p52p52 homodimer, -0.376 z-score; in [1], -0.147 z-score; in [2] it was -0.196 z-score; with RELB subunit;p50 subunit, -0.674 z-score. In addition, the values for the binding signal (with RELB subunit;p52 subunit; in assay [3]; in [4]) were -0.494 z-score, -0.208 z-score and 0.0938 z-score, respectively.
For the sequence GAGGTAGTCCC, the binding signal with RELARELA (p65 homodimer) was found to be 0.343 z-score; with p50p50 homodimer, 0.907 z-score; with p52p52 homodimer it was 0.506 z-score; in [1] it was 0.436 z-score; in assay [2], 0.326 z-score; with RELB subunit;p50 subunit, 0.57 z-score. Besides, the binding signal in the assay with RELB subunit;p52 subunit came out at 0.233 z-score; in [3], 0.447 z-score; in [4], 0.318 z-score.
